Source: PubChem BioAssay (National Center for Advancing Translational Sciences (NCATS))
G9a inh: qHTS Assay for Inhibitors of Histone Lysine Methyltransferase G9a; Histone-lysine N-methyltransferase EHMT2 (Homo sapiens), Q96KQ7; G9a H3K9 monomethylation, AlphaScreen, 2 h; Potency, µM (titrated, usually from 102 µM), without a hit: at the highest dose activity, negative = inhibition, usual class: inhibitors; hit rate 8.8% among 350,000; note: potency is the fitted concentration of half-maximal effect; % is set by controls: 0 for no effect and ±100 for the full control effect; nearly all actives have a fitted effect of over 75% in size
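G9a (20 nM) was preincubated 15 min with compound, then reacted 2 h at room temperature with 500 nM biotin-H3K9 peptide and 20 µM SAM. Monomethyl-H3K9 detected by AlphaScreen using anti-H3K9me1 antibody.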
JMJD2A Tudor: qHTS Assay for Inhibitors of JMJD2A-Tudor Domain. Lysine-specific demethylase 4A (Homo sapiens), O75164. AlphaScreen JMJD2A-Tudor / H3K4me3 peptide binding. Potency, µM (top dose mostly 114 µM), for the others: at the top dose activity change, negative = inhibition, hits mostly inhibitors. hit rate 4.4% among 390,000. AID 504339, 2011; note: potency is the fitted concentration of half-maximal effect; % is set by controls: 0 for no effect and ±100 for the full control effect; nearly all actives have a fitted effect of over 50% in size
BAZ2B block: qHTS Assay for Inhibitors of BAZ2B; AlphaScreen BAZ2B-H3K14Ac peptide displacement; Potency, µM (top dose mostly 114 µM), inactives show top-dose activity change, negative = inhibition, usual class: inhibitors; hit rate 4.4% among 360,000; note: potency is the fitted concentration of half-maximal effect; % is set by controls: 0 for no effect and ±100 for the full control effect; nearly all actives have a fitted effect of over 60% in size
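Protein-peptide AlphaScreen: BAZ2B 50 nM, b-H3K14Ac 50 nM, 1x PBS pH 7.4 + 0.01% Tween-20. Preincubation 30 min RT; cpd 30 min RT (top 110 uM); beads 20 min RT, light-protected.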
PI5P4Ka inh: qHTS for Inhibitors of phosphatidylinositol 5-phosphate 4-kinase (PI5P4K). AID 652105, 2013. max response, %. hit rate 1.2% among 330,000. Phosphatidylinositol 5-phosphate 4-kinase type-2 alpha (Homo sapiens), P48426. PI5P4Kalpha enzyme, ADP-Glo luminescence, 60 min; active compounds read low; active = max response of -50% or lower; inconclusive = between -30% and -50%; inactive = -30% or higher; note: value at the top dose of about 77 µM; % is set by controls: 0 for no effect and ±100 for the full control effect
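PI5P4Kalpha ADP-Glo assay; 5 microM ATP final; 60 min RT reaction; HEPES pH 7.4/EGTA/CHAPS, 5% DMSO; controls lacking substrate or enzyme; luminescent end-point.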
PLK1 PBD inh: qHTS for Inhibitors of PLK1-PDB (polo-like kinase 1 - polo-box domain): Primary Screen; Serine/threonine-protein kinase PLK1 (Homo sapiens), P53350; Plk1 PBD binding of FITC phosphopeptide, fluorescence polarization; Potency, µM, for the others: max response, negative = inhibition, hits mostly inhibitors; hit rate 2.8% among 360,000; AID 720504, 2013; note: potency is the fitted concentration of half-maximal effect; series mostly up to about 57 µM; % is set by controls: 0 for no effect and ±100 for the full control effect; nearly all actives have a fitted effect of over 65% in size
HP1b binding inh: HTS for Inhibitors of HP1-beta Chromodomain Interactions with Methylated Histone Tails. AlphaScreen HP1-beta / biotin-H3K9me3 peptide binding. Potency, µM (series often up to 114 µM), inactives show at the highest dose activity change, negative = inhibition, hits mostly inhibitors. hit rate 0.56% among 390,000. AID 540317, 2011; note: potency is the fitted concentration of half-maximal effect; nearly all actives have a fitted effect of over 70% in size
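Compound inhibition of the preformed complex between 50 nM HP1-beta and 50 nM biotinylated H3K9me3 peptide was read by AlphaScreen. Buffer was PBS pH 7.4 with 0.01% Tween-20. Incubations ran 30 min at room temperature, with 10 ug/mL donor/acceptor beads.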
The depositor's hits bear a star; u = inconclusive; x = not tested or not shown; ! = repeats disagree; [ ] = remark or other dose. Only some compounds are listed: those with a hit (about 12% of all), similar ones and a draw of the others. Unless noted, calls come from the whole dose curve; as a rule, active = well fitted curve in the direction sought with a large enough effect; inconclusive = small, poorly fitted or top-dose-only effect, or another doubt; inactive = no such curve, though single readings can be large; an effect the other way counts as inactive or inconclusive.

SMILES | G9a inh | JMJD2A Tudor | BAZ2B block | PI5P4Ka inh | PLK1 PBD inh | HP1b binding inh
COc1ccc(NC(=O)CSc2n[nH]c(-c3ccccn3)n2)cc1 | -3% | 4µM* | 3.5µM* | 8 | 4% | 36%
COc1cc(OC)cc(C(=O)NNC(=O)c2ccc3ccccc3n2)c1 | -20% | -4% | 18% | -2 | -9% | 38%
CS(=O)(=O)/C=C/c1nc(Nc2cc(F)cc(F)c2)c2ncn(CC(F)F)c2n1 | x | -19% | x | x | x | x
Cc1nccn1CC(=O)c1ccc(O)c(O)c1 | 10%[0.501 µM] | 20µM* | 56µM* | -7 | 21µM* | 20%
Nc1ccc(Oc2ccccc2-c2ccccc2)cc1 | x | 50µM* | x | 23 | -10% | u
Cc1ccc2nc(NC(=O)CSCC(=O)OCC(=O)c3ccc(Br)cc3)sc2c1 | 45µM* | u | -6% | 5 | -26% | 40%
Cc1ccc(S(=O)(=O)N2CC(O)C[C@H]2C(=O)OCC(=O)Nc2ccc(N3CCCCC3)cc2)cc1C (stereo partly drawn) | 6.3µM* | 45µM* | 40µM* | 2 | -9% | u
COc1ccc(N2CCN(C(c3cc(OC)ccc3OC)c3nnnn3Cc3ccco3)CC2)cc1 (stereo not drawn) | 16µM* | 50µM* | 45µM* | 1 | -18% | 16µM*
c1ccc(Cn2ncc3c(N4CCN(c5ccccc5)CC4)ncnc32)cc1 | x | x | x | 0 | -11% | x
CCN(C(=O)CN1C(=O)c2ccccc2Sc2ccc(C(=O)OC)cc21)c1cccc(C)c1 | -7%[59 µM] | -28% | -21% | x | x | 16%[57 µM]
C[N+](C)(C)c1ccc(/C=N/Nc2nc(Cl)c(C#N)c(Cl)c2Cl)cc1 | u | 32µM* | 50µM* | -11 | 20% | 9%
C=CCn1c(-c2ccccc2)c[nH]c1=S | u | 7.9µM* | -34% | x | -13% | u
CC1CN(c2ccc(Cl)cc2[N+](=O)[O-])CCN1S(C)(=O)=O (stereo not drawn) | -8%[12.7 µM] | -12%[11.4 µM] | -27% | 4 | 30µM* | -24%
Cc1ccc(N=Nc2c(O)c3ccccc3[nH]c2=O)c(S(=O)(=O)N(C)C)c1 | x | x | -16% | x | x | x
Cn1nccc1C(=O)N1CCN(c2cccc(C(F)(F)F)c2)CC1 | 71µM* | -16% | -28% | -13 | -9% | 38%
COc1ccc(NC(=O)CN2CCN(CC(=O)Nc3ccccc3F)CC2)c(OC)c1 | 32µM*! | -11% | 9% | 1 | 0% | 42%
COc1cccc2c1cc1c(=O)n(CC(=O)O)nc(C)n12 | -3%[59 µM] | -4% | -1% | x | x | 42%
COc1ccc(NC(=O)COC(=O)c2cc(Cl)ccc2O)cc1S(=O)(=O)N1CCCCC1 | -8%[12.7 µM] | -7% | -4% | -2 | 1% | 19%
COc1ccccc1CNc1ncnc2c1nnn2C | 16%[59 µM] | -18% | -5% | x | x | 24%
COc1cc(NC(=O)c2cc3sccc3n2C)cc(OC)c1 | u | -33% | u | x | -6% | 21%
COc1ccccc1Nc1nn2c(=O)c3ccc(C(=O)NC4CCC(C)CC4)cc3nc2s1 (stereo not drawn) | 3%[59 µM] | -7% | -3% | x | x | 42%
Cc1cccc2sc(NNC(=O)c3cc(=O)c4ccccc4o3)nc12 | x | u | 45µM* | -52* | u | -12%
COc1ccccc1C(=O)NCC(=O)NC(C)c1ccc(-n2ccnc2)cc1 (stereo not drawn) | 10µM* | -20% | -2% | -12 | 3% | 10%
Cc1c(NC(=O)c2cc3ccccc3oc2=O)c(=O)n(-c2ccccc2)n1C | 25µM* | -4% | -1% | x | -8% | 9%
COc1ccc(C(=O)Oc2ccc(C(c3c(C)[nH][nH]c3=O)c3c(C)[nH][nH]c3=O)cc2OC)cc1 | -32%[59 µM] | u | u | x | x | 15%
SMILES | G9a inh | JMJD2A Tudor | BAZ2B block | PI5P4Ka inh | PLK1 PBD inh | HP1b binding inh
OCCN1CCOCCN(CCO)CCOCC1 | u | 22µM* | -1% | 9 | -3% | 0%
CCC(=O)N1CCCC(C(=O)c2ccc(-c3ccccc3)cc2)C1 (stereo not drawn) | 17% | -18% | 10% | -4 | 0% | 3%
Cc1ccc2cc(N)ccc2n1 | x | -13% | -12% | -7 | -9% | 7%
CCOC(=O)c1ccc(Cn2c(-c3ccccc3)nnc2-c2ccccc2)o1 | 13%[59 µM] | -25%[57.1 µM] | 13% | -2 | 24µM* | 8%
O=C(O)C1Nc2c(O)cccc2C2C=CCC12 (stereo not drawn) | 10µM* | 2.5µM* | 1.6µM* | -81* | 27µM* | 28µM*
Cc1ccc(Cl)cc1NC(=O)c1sc2nc(-c3ccccc3)cn2c1C | -18%[59 µM] | -1% | 7% | x | x | 18%
NC(=O)/C=C/C(=O)Nc1ccc(Cl)cc1 | 11µM* | -35% | -19% | u | -9% | -26%
O=C(N/N=C/c1ccccc1O)c1cc[n+]([O-])cc1 | -4% | 35µM* | 20µM* | 1 | -23% | 66%
CC12CCCC(=O)C1CCC(=Cc1ccco1)C2=O (stereo not drawn) | x | x | x | -4 | -16% | x
COc1ccc(C(=O)N2CCC(C(=O)Nc3ccc(OC)c(OC)c3)CC2)cc1 | -4%[59 µM] | -23% | x | 0 | -5% | 33%
COc1ccc(-c2[nH]ncc2C(=O)NCc2cccc(Cl)c2)cc1 | 1%[59 µM] | -15% | 5% | x | x | 18%
O=[N+]([O-])c1cc(CSC2=NCCN2)ccc1O | 25µM* | -11%[11.4 µM] | u | -12 | u | 2%
Cc1n[nH]c(C)c1NC(=O)CN1CCN(S(=O)(=O)c2ccc(C(F)(F)F)cc2)CC1 | x | 4.5µM* | x | 8 | -6% | u
CC(=O)N(CC(=O)O)c1ccccc1C(=O)O | 18µM* | -1% | -1% | -2 | 0% | 12%
COc1cc(/C=C2/SC(=S)N(CC(=O)O)C2=O)ccc1OC(=O)c1cccs1 | 50µM* | u | u | -15 | 24µM* | u
COc1cc(C2CC(=O)NC(SCC(=O)Nc3ccccc3C)=C2C#N)ccc1O (stereo not drawn) | -4%[59 µM] | -9% | -6% | -2 | -8% | 26%
Cc1ccc(C2(C)NC(=O)N(CC(=O)Nc3nc(-c4ccccn4)cs3)C2=O)cc1 (stereo not drawn) | -2%[0.501 µM] | 40µM* | 79µM* | -59* | 4.2µM* | 32µM*
CC(=O)c1ccc(NC(=S)NCc2ccco2)cc1 | x | -17% | u | -2 | -5% | 28%
COCCCNC1=C(C#N)C(=O)NC(c2cccc([N+](=O)[O-])c2)S1 (stereo not drawn) | x | x | x | 4 | 19µM* | x
